# Assay results taken from PubChem BioAssay AID431 (Sanford-Burnham Center for Chemical Genomics, 2006).
# Screen size: about 63,000 compounds; about 1,100 (1.7%) were called active.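 Rule for the calls: active = compounds whose percent cytotoxicity in the single-dose primary screen, scaled between solvent and toxic-drug controls, exceeds 50; inactive = the rest.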 The full list was thinned out, with actives kept by preference. Potency and affinity values are given separately.
# Test: viability loss of HPDE-C7K cells – cell-based, fluorescence, HTS, primary screen (AID 431);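 note: 0% = DMSO solvent wells and 100% = doxorubicin-treated wells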
# Conditions: HPDE-C7K KRASV12 cells, Alamar Blue viability, 48 h; at 10 µM; active compounds read high
row,Structure (SMILES),cytotoxicity
1,CCc1nnc(NC(=O)CSc2nc(C)c3c(c2C#N)CCCC3)s1,75.3% (active)
2,Cc1cc(C)c(S(N)(=O)=O)c(C)c1-n1cnnn1,-18.5% (inactive)
3,CCOc1cc(C(=O)O)cc(Cl)c1OCC#N,-16.2% (inactive)
4,COc1ccc(NC(=O)CS(=O)CC(=O)NCc2cccc(C(F)(F)F)c2)cc1 (centres undefined),1% (inactive)
5,O=C(O)Cn1cnc2scc(-c3cccs3)c2c1=O,6.1% (inactive)
6,O=C(NC1CCCc2ccccc21)C1CCC(CNc2c(N3CCOCC3)c(=O)c2=O)CC1 (centres undefined),-5% (inactive)
7,CCCOC(=O)Nc1nc2ccccc2o1,-0.4% (inactive)
8,CC1CCc2c(nc3ncnn3c2N2CCN(c3ccccc3F)CC2)C1 (centres undefined),-5.6% (inactive)
9,COC(=O)c1cc(-c2c(C)oc3cc(OC(C)C)ccc3c2=O)c(C)o1,-13.5% (inactive)
10,Cc1c(NCc2nc3ccccc3[nH]2)c(=O)n(-c2ccccc2)n1C,-7.6% (inactive)
11,CC1CCCCC1NC(=O)CSc1nc2ccccc2c(=O)n1Cc1ccco1 (centres undefined),-6.9% (inactive)
12,CC1=C(C#N)C(C)C2=C(CC(C)(C)CC2=O)N1 (centres undefined),-3.6% (inactive)
13,Cc1cccc(-c2noc(CCc3ccccc3)n2)c1,4.2% (inactive)
14,COc1ccc(Oc2c(-c3ccc(O)cc3O)n[nH]c2C)cc1,27.1% (inactive)
15,Cc1ccc(Cn2c(-n3nc(C)cc3C)nc3c2c(=O)[nH]c(=O)n3C)cc1,5% (inactive)
16,COc1cccc(OCCn2c(C)c(/C=N/n3cnnc3)c3ccccc32)c1,85.9% (active)
17,O=C(NCCCN1CCN(c2ccccc2F)CC1)C1CCC(=O)N1C1CCCC1 (centres undefined),-6.6% (inactive)
18,CCSc1nnc(NC(=O)CSc2nnc(Cc3cccn3C)n2-c2ccc(C)cc2)s1,50.6% (active)
19,COc1ccc(CSc2nnc(N)s2)cc1F,49.9% (inactive)
20,Cc1cccc2cc(C(c3nnnn3CC3CCCO3)N3CCCC4(CCCCC4)C3)c(=O)[nH]c12 (centres undefined),-12.9% (inactive)
21,COc1ccc(OC)c(NC(=O)c2cc3n(n2)C(C(F)(F)F)CC(c2ccc4c(c2)OCO4)N3)c1 (centres undefined),42.4% (inactive)
22,O=C(O)CCCNS(=O)(=O)c1cccs1,8% (inactive)
23,CCCCCCOC(=O)C(C#N)c1nc2ccccc2nc1N1CCN(CC)CC1 (centres undefined),5.9% (inactive)
24,O=C(Oc1ccc2ccccc2c1)c1ccco1,2.3% (inactive)
25,O=C(NCc1ccc2c(c1)OCO2)c1cnc2n(c1=O)CCS2,11.4% (inactive)

row,Structure (SMILES),cytotoxicity
1,CCc1nc(N2CCN(C(=O)c3ccccc3)CC2)c(C#N)c2c1COC(C)(C)C2,5.9% (inactive)
2,CC(C)CCNC(=O)CN(C(=O)CCC(=O)Nc1ccccn1)c1ccc2c(c1)OCO2,-9.3% (inactive)
3,CCOc1ccccc1Oc1cn[nH]c1-c1ccc(OC)cc1O,61.8% (active)
4,COC(=O)CCC(=O)Oc1ccc(OC(=O)CCC(=O)OC)cc1,18.3% (inactive)
5,CC(=O)NC(c1ccco1)c1ccc2cccnc2c1O (centres undefined),23.7% (inactive)
6,COCCn1cnc2c(c1=O)c1nc3ccccc3nc1n2/N=C/c1cccc(OC)c1OC,9.4% (inactive)
7,Fc1ccc2[nH]c3c(N4CCN(C5CCCCC5)CC4)ncnc3c2c1,23.3% (inactive)
8,OC1(c2cccc(C(F)(F)F)c2)CCN(c2ncnc3c2[nH]c2ccccc23)CC1,124% (active)
9,COc1ccc(C2=NOC(C(=O)NCCCN3CCOCC3)C2)cc1 (centres undefined),1.1% (inactive)
10,CCc1ccccc1NC(=O)C(CC)Sc1nc2cc3c(cc2c(=O)n1Cc1ccco1)OCO3 (centres undefined),10.9% (inactive)
11,COc1ccccc1N(CN1C(=O)c2ccccc2C1=O)C(=O)c1cccnc1,-10% (inactive)
12,COc1ccccc1CN(CC(=O)NCc1ccco1)C(=O)CNS(=O)(=O)c1ccccc1,1.2% (inactive)
13,COC(=O)c1ccc(-n2nnnc2SCC(=O)N2CCCCC2)cc1,-30.4% (inactive)
14,Cc1ccc(C(=O)CSC2=C(C#N)C(c3ccco3)C3=C(CCCC3=O)N2)cc1 (centres undefined),77.3% (active)
15,Cn1c(=O)[nH]c(=O)c2c1nc(CN1CCN(c3cccc(Cl)c3)CC1)n2Cc1ccccc1Cl,2.2% (inactive)
16,CC(C)CCOc1cccc(OCC(=O)N(C)C2CCS(=O)(=O)C2)c1 (centres undefined),4.8% (inactive)
17,COc1ccc(-c2nnc3sc(-c4cccs4)nn23)cc1OC,11.7% (inactive)
18,CCOC(=O)c1sc(NC(=O)CSc2ncn(-c3ccccc3)n2)nc1C,76.1% (active)
19,Cc1cccc2cc(C#N)c(SCCN3CCCCC3)nc12,57.1% (active)
20,Cc1ccc(NC(=O)CSc2nccc(=O)[nH]2)c(S(=O)(=O)N2CCOCC2)c1,2.7% (inactive)
21,O=C(CSc1nc2ccccc2s1)Nc1ncccn1,-2% (inactive)
22,Cc1cc2nc(SCCN3CCCC3)[nH]c2cc1C,16.7% (inactive)
23,CCOC(=O)c1cc2c(c(CSc3nc4ccccc4c(=O)n3Cc3ccco3)c1)OCOC2,62.1% (active)
24,COc1cc(CC(=O)Oc2ccc3c(c2)OCO3)cc(OC)c1OC,27.3% (inactive)
25,Cc1sc2nc(SCC(=O)NCc3ccco3)n(-c3ccccc3)c(=O)c2c1C,7.2% (inactive)

row,Structure (SMILES),cytotoxicity
1,COc1ccc(OC)c(Nc2nc(-c3cccs3)cs2)c1,54.9% (active)
2,CCOc1ccccc1N(CC(=O)NCc1ccc(OC)cc1)S(C)(=O)=O,-11.2% (inactive)
3,Cc1ccc2[nH]c3c(c2c1)CCc1cn[nH]c1-3,35.6% (inactive)
4,Cc1ccc(S(=O)(=O)Nc2ccc3nc(N)sc3c2)cc1,4.4% (inactive)
5,Cc1nnc(SCc2cc(=O)[nH]c(Nc3nc(C)c4ccccc4n3)n2)s1,3.9% (inactive)
6,CCCOc1ccc2nc(NC(=O)OC)[nH]c2c1,61.1% (active)
7,COc1cc(C)c(C#N)c(OC)n1,0% (inactive)
8,Cc1cc2c(c(=O)n1CCN(C)C)C(c1ccc(Br)cc1)C(C#N)=C(N)O2 (centres undefined),54.2% (active)
9,Cc1cccc(NC(=O)c2cc3n(n2)C(C(F)(F)F)CC(c2ccc4c(c2)OCO4)N3)c1 (centres undefined),75.8% (active)
10,Cc1cccn2c(=O)c3cc(C(=O)N4CCN(c5ccccc5)CC4)n(C)c3nc12,-5.9% (inactive)
11,CCN(CC)CCOc1nc(C)nc2c1oc1ccccc12,-1.3% (inactive)
12,Cc1ccc(CNC(=O)CCCn2c(=O)[nH]c3ccccc3c2=O)cc1,-8.5% (inactive)
13,O=S(=O)(c1ccccc1)c1nc(-c2ccco2)oc1NCc1cccnc1,14.5% (inactive)
14,CCn1cc(C(=O)NCCc2ccccc2)c(=O)c2cc(F)c(N3CCN(C)CC3)cc21,50.5% (active)
15,CCCCC(=O)Nc1nc(C)c(C(C)=O)s1,-0.2% (inactive)
16,CCc1cc(C(=O)COc2ccccc2F)c(O)cc1O,-13.8% (inactive)
17,CCn1c(=N)n(CC(O)COc2cccc(C)c2)c2ccccc21 (centres undefined),23.6% (inactive)
18,COC(=O)c1ccccc1NS(=O)(=O)c1ccc2c3c(cccc13)C(=O)N2,20.3% (inactive)
19,CCOC(=O)C1=C(C)NC2=C(C(=O)CCC2)C1c1cc(OC)ccc1OC (centres undefined),1.4% (inactive)
20,O=C(OCN1C(=O)c2ccccc2C1=O)c1ccccc1,2.9% (inactive)
21,CCOC(=O)c1[nH]c(C)c(C(=O)N2CCc3ccccc32)c1C,57.6% (active)
22,COc1ccc(-c2cc(C(F)(F)F)nc(N3CCCCC3)n2)cc1OC,-2.6% (inactive)
23,COc1cc2nc(N3CCN(C(=O)c4ccco4)CC3)nc(N)c2cc1OC,90.2% (active)
24,O=C(CCN1CCN(CCC(=O)c2ccccc2)CC1)c1ccccc1,-9.4% (inactive)
25,N[C@@H](Cc1ccc(O)c(I)c1)C(=O)O,-4.9% (inactive)

row,Structure (SMILES),cytotoxicity
1,O=C(Nc1ccc2oc(-c3ccccc3)nc2c1)c1cccnc1,34.5% (inactive)
2,O=C(NCc1ccco1)c1ccc2c(c1)C(=O)c1ccccc1-2,5.3% (inactive)
3,Cc1ccc(-c2cc(C(=O)N3CCOCC3)c3ccccc3n2)cc1,1.8% (inactive)
4,CC(=O)NCCSC(=O)c1ccc(F)cc1,-2.7% (inactive)
5,COc1ccc(C2N=C(Nc3ccc(C)cc3)Nc3nc(C)cc(=O)n32)cc1 (centres undefined),2.4% (inactive)
6,Cc1c(NC(=O)CSc2nnnn2Cc2ccccc2)c(=O)n(-c2ccccc2)n1C,-13.5% (inactive)
7,CCOC(=O)c1c2n(c3ccc(O)cc13)CCCCC2,2.9% (inactive)
8,CCCCOC(=O)Cn1c(=O)oc2ccc(C)cc21,5.8% (inactive)
9,CCCCOc1ccc(-c2nnn(CC(=O)NCc3ccco3)n2)cc1,50.9% (active)
10,COc1ccccc1-c1cc(-c2cc(Cl)ccc2O)n[nH]1,-3.1% (inactive)
11,Cc1ccc(NC(=O)CC2SCCNC2=O)cc1Cl (centres undefined),-0.4% (inactive)
12,Cc1cc(NC(=O)CSc2nc(-c3ccccc3)cs2)no1,-7.6% (inactive)
13,CCC1CCCCN1S(=O)(=O)c1ccc(C(=O)Nc2nnc(-c3ccccc3Cl)o2)cc1 (centres undefined),76.1% (active)
14,CCOC(=O)CSC1=C(C#N)C(c2ccccc2C)C2=C(CCCC2=O)N1 (centres undefined),0.9% (inactive)
15,COc1ccc(S(=O)(=O)n2nc(-c3cc(OC)c(OC)c(OC)c3)cc2N)cc1OC,5.2% (inactive)
16,CCOC(=O)c1sc(NC(=O)c2ccco2)nc1-c1ccccc1,-7.2% (inactive)
17,CC1CC(=O)N(Cc2ccccc2)c2ccccc2N1C=O (centres undefined),7.1% (inactive)
18,Cc1cc(N2C(=O)C(O)=C(C(=O)c3ccco3)C2c2cccnc2)no1 (centres undefined),-10.4% (inactive)
19,COc1cccc(C2=CC(c3ccccc3)n3nnnc3N2)c1 (centres undefined),43.2% (inactive)
20,CN1C(=O)CC(N2CCN(CC(=O)N3CCCC3)CC2)C1=O (centres undefined),-1.8% (inactive)
21,COc1ccc(N(CC(=O)N2CCc3ccccc32)S(=O)(=O)c2c(C)noc2C)cc1,2% (inactive)
22,O=C(NC1CCCC1)C1CC1c1ccccc1 (centres undefined),17.8% (inactive)
23,C=CCOn1c(=O)c(=O)n(OCc2ccccc2)c2ccccc21,-23.8% (inactive)
24,Clc1ccc(-c2ccc(-c3nn4c(-c5ccco5)nnc4s3)o2)cc1,-10% (inactive)
